Bioassay records: PubChem, The Scripps Research Institute Molecular Screening Center
A selection: hits, their analogues and other compounds. The true share with any hit is near 2.9%.
ADAM17 inh: ADAM17 inhibition, QFRET primary screen; P78536; recombinant ADAM17, EDANS/DABCYL FRET peptide cleavage; inhibition, % at 6.95 µM; actives 0.83% (n = 370,000); AID 720648;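 active = inhibition above the mean of compounds lying between control limits plus 3 SD, set per campaign, cut at about 8.5% in these data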
ADAM10 inh: ADAM10 inhibition, QFRET primary screen; actives 0.62% (n = 370,000); AID 720582; inhibition, % at 7 µM; recombinant ADAM10, EDANS/DABCYL FRET peptide cleavage, 3 h;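 active = inhibition above a per-campaign cutoff equal to the mean of compounds falling between control-based bounds plus 3 SD, cut at about 20% in these data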
PLC-beta3 inh: inhibitors of human phospholipase C beta3. Q01970. Purified PLC-beta3, fluorogenic substrate, fluorescence. inhibition, % at 12.2 µM. actives 0.18% (n = 370,000); in the data active = inhibition above about 11%
Target sequence (Q01970 whole entry, looked up): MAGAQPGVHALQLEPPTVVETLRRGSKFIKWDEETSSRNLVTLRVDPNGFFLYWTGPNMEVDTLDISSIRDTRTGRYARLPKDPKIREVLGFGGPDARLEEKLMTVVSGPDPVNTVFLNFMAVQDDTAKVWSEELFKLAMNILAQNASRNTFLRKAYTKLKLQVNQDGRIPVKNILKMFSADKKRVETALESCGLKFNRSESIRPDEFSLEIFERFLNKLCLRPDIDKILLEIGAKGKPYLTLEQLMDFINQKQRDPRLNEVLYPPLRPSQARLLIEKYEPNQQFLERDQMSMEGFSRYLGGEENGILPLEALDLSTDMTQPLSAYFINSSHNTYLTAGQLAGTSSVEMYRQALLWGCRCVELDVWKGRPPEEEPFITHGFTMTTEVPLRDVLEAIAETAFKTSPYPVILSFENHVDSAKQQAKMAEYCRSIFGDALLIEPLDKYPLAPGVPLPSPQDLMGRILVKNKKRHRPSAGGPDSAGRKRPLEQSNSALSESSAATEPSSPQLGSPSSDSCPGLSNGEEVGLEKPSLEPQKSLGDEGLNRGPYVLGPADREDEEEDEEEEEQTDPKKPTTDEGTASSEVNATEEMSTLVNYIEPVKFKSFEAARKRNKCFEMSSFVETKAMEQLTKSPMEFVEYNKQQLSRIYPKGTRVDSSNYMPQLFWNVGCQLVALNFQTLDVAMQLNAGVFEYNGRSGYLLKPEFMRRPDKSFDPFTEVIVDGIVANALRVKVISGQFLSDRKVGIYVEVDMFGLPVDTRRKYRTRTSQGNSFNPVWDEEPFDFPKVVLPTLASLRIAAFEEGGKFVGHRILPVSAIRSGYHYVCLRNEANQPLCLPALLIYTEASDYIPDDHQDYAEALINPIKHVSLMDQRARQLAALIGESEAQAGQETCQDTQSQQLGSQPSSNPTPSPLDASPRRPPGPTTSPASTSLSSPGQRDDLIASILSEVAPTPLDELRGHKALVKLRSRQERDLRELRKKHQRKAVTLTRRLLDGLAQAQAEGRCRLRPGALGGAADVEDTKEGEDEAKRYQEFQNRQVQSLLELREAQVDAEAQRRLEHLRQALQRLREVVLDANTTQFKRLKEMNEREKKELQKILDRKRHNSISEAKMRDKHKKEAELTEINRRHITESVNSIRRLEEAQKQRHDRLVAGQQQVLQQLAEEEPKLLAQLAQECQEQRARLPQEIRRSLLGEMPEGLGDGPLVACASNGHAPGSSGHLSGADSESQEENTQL
KLK7 zymogen act: proKLK7 (human) activation, primary screen. P49862. purified proKLK7, EDANS-DABCYL substrate fluorescence; 100% is mature enzyme control, 0% vehicle. activation, % at 7 µM. actives 0.9% (n = 370,000). AID 652039;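 active = activation above the mean of all tested compounds plus 3 SD, computed per campaign excluding outliers beyond control limits, cut at about 13% in these data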
PLCg1 inh: blocks human PLC-gamma1 enzyme activity; P19174; inhibition, % at 12.2 µM; purified PLC-gamma1, fluorogenic substrate, fluorescence; actives 0.84% (n = 370,000); in the data active = inhibition above about 9.5%
KLK7 act conf: proKLK7 activation, confirmation; actives 68% (n = 3,200); purified proKLK7, EDANS-DABCYL substrate fluorescence; scaled: vehicle 0, mature enzyme 100; activation, % at 7 µM; shares compounds with KLK7 zymogen act; AID 686949;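 active = activation, as change over the incubation, above the mean of all tested compounds plus 3 SD, cut at about 13% in these data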
EDANS-DABCYL int: optically interferes with EDANS-DABCYL signal, flagging KLK7 hits | activation, % at 7 µM | actives 80% (n = 3,200) | shares compounds with KLK7 zymogen act | EDANS-DABCYL substrate fluorescence interference, no enzyme, 4 h; solvent 0%, active enzyme control 100%;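 active = activation above the all-compound mean plus 3 SD, ignoring values outside control-based bounds, cut at about 4.8% in these data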;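 also: value is the 4 h activation minus the activation read at time zero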
K7 EDANS ctr: EDANS fluorescence interference in dose response, no enzyme. EDANS-DABCYL peptide fluorescence interference. EC50, µM. actives 20% (n = 250). AID 720493. shares compounds with KLK7 zymogen act;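 active = compounds that raise the fluorescence signal in this interference counterscreen, with EC50 at or below 10 µM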;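 also: intact quenched peptide substrate alone read at 355 nm excitation and 520 nm emission; signal is fluorescence gain from T0 to T4 after four hours at room temperature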
Each line names hits and unclear results; the compound was inactive in the other large screens (follow-up assays come after a bar, where shown).

Cc1coc2cc3oc(=O)c(CC(=O)N(C)CC(=O)O)c(C)c3cc12	KLK7 zymogen act 13.5 | KLK7 act conf 13.7 | EDANS-DABCYL int 17.4
Cc1cc2n(n1)SC(Nc1cc(Cl)ccc1Cl)N2 (stereo not given)	none
Cc1cc(C)c(OCC(=O)Nc2ccc(NC(=O)c3ccco3)cc2)c([N+](=O)[O-])c1	none
CC1CN(Cc2c(O)ccc3c(=O)c(-c4ccccc4)coc23)CC(C)O1 (stereo not given)	KLK7 zymogen act 81.8 | KLK7 act conf 27.3 | EDANS-DABCYL int 25.9
Cc1cc(=O)oc2c3c(cc(OCC(=O)NCCN4CCOCC4)c12)OC(C)(C)CC3	KLK7 zymogen act 34.5 | KLK7 act conf 56.9 | EDANS-DABCYL int 70.2
CCCCCCn1c(=O)[nH]c2nc3cc(N)ccc3nc2c1=O	KLK7 zymogen act 14 | KLK7 act conf 19 | EDANS-DABCYL int 20
O=C(OCC(=O)N1CCN(C(=O)c2ccco2)CC1)c1ccccc1NCCO	KLK7 zymogen act 22 | KLK7 act conf 31 | EDANS-DABCYL int 31
CCCCCCCCN1C(=O)[C@@H](CC(=O)NCc2ccc(C)o2)C[C@@]2(C(=O)OC)C1=C[C@H](COCc1ccccc1)O[C@@H]2C	none
O=[N+]([O-])c1ncn(Cc2c(Cl)cccc2Cl)n1	none
COc1ccc(/C=C(\NC(=O)c2ccc(C)cc2)C(=O)N2CCCCC2)cc1	none
Cc1oc2cc(OC(=O)c3ccco3)ccc2c(=O)c1-c1nc2ccccc2n1C	KLK7 zymogen act 16 | KLK7 act conf 115 | EDANS-DABCYL int 104
CCOC(=O)c1nn(-c2ccc3c(c2)CCN3C(C)=O)cc1O	KLK7 zymogen act 175 | KLK7 act conf inactive | EDANS-DABCYL int 19
CC(=O)NC(Cc1ccccc1)P(=O)(O)O (stereo not given)	none
Nc1nc(NCc2ccccc2)nc(NCc2ccccc2)c1[N+](=O)[O-]	none
CC1CCc2c(nc3sc4c(c3c2N)CCCC4)C1 (stereo not given)	none
CC(C)OC(=O)CC(=O)CSc1nc2c(cc1C#N)CCC2	KLK7 zymogen act 22 | KLK7 act conf 90 | EDANS-DABCYL int 92
O=C(Nc1c(-c2ccc3c(c2)OCO3)[nH][nH]c1=O)c1cnccn1	none
COc1cc(OC)c(/C=N/NC(=O)c2ccncc2)c(OC)c1	KLK7 zymogen act 14 | KLK7 act conf inactive | EDANS-DABCYL int 9.1
O=C(NCc1ccco1)c1nc2nc(-c3cccs3)cc(C(F)(F)F)n2n1	KLK7 zymogen act 56 | KLK7 act conf 61 | EDANS-DABCYL int 68
O=S(=O)(c1ccccc1)N1CCN(CCc2ccccc2)CC1	none
COCCOC(=O)c1c(N)n(CCCN2CCOCC2)c2nc3ccccc3nc12	KLK7 zymogen act 46.0 | KLK7 act conf 75.4 | EDANS-DABCYL int 79.2
CNc1ccc(-c2cccc(CO)c2)cn1	KLK7 zymogen act 20 | KLK7 act conf 24 | EDANS-DABCYL int 16 | K7 EDANS ctr inactive
Cc1c(C2(O)CCCCC2)[nH]c2cnccc12	KLK7 zymogen act 77 | KLK7 act conf 24 | EDANS-DABCYL int 14 | K7 EDANS ctr inactive
COc1ccc2noc3c2c1C(=O)c1ccccc1-3	KLK7 zymogen act 25 | KLK7 act conf inactive | EDANS-DABCYL int inactive
C#CCNC(=O)C[C@H]1C[C@@]2(C(=O)OC)C(=C[C@H](C3CCCC3)O[C@@H]2C)N(CCC2=CCCCC2)C1=O	none
COc1ccc(-c2c(S(=O)(=O)c3ccccc3)cnn2-c2ccccc2)cc1	none
CN(C)S(=O)(=O)c1ccc(Cl)c(NC(=O)C2CCN(S(=O)(=O)c3cccs3)CC2)c1	none
Cc1nc(C)c(-c2ccc(SCC(=O)Nc3cccc(Cl)c3C)nn2)s1	none
COC(=O)C1CN(Cc2ccc(F)cc2)CCS(=O)(=O)N1Cc1cn(CCOC(C)=O)nn1 (stereo not given)	none
COc1cc2c(cc1OC)CN(CC(=O)Nc1ccc(C#N)cc1)CC2	KLK7 zymogen act 16.7 | KLK7 act conf inactive | EDANS-DABCYL int inactive
CCc1c(C)c2ccc(OCC(=O)OC)cc2oc1=O	KLK7 zymogen act 20 | KLK7 act conf 22 | EDANS-DABCYL int 21
COCCCn1c(C(=O)NCCN2CCOCC2)cc2c(=O)n3cccc(C)c3nc21	KLK7 zymogen act 15 | KLK7 act conf 38 | EDANS-DABCYL int 28 | K7 EDANS ctr inactive
COc1ccc(-c2nc(=S)c3c([nH]2)Oc2ccc(C)cc2C3)cc1O	none
Cc1nc2c3cc(F)ccc3n(Cc3ccccc3)c2s1	none
S=c1[nH]nc(-c2ccncc2)n1/N=C/c1ccccc1	none
CCn1c(-c2ccccc2Cl)nn(CC(=O)NCCc2ccccc2)c1=S	none
CCc1nc2ccc(C(=O)NCc3ccc4c(c3)OCO4)cn2c1N(CCC(C)C)CCN(C)C	none
Cc1cc(=O)oc2c3c(cc(OCC(=O)NCc4cccnc4)c12)OC(C)(C)CC3	none
c1ccc(Cn2ccc3ccc(-c4ccc5ccn(Cc6cccc(-c7cccs7)c6)c5c4)cc32)cc1	none
C=C(C)Cn1c2ccc(NC(=O)NCc3ccccc3)cc2c(=O)n1C	KLK7 zymogen act 28.1 | KLK7 act conf 32.2 | EDANS-DABCYL int 25.6 | K7 EDANS ctr inactive
CC(C)C(Cl)=NOC(=O)Nc1ccc(S(N)(=O)=O)cc1	none
Nc1ccc(/C=C/C(=O)c2ccco2)cc1	none
COc1cc(-c2n[nH]c(=S)n2-c2ccc(C)cc2)cc(OC)c1OC	none
CC(OC(=O)c1ccccc1NCCO)C(=O)NC1CCCCC1C (stereo not given)	KLK7 zymogen act 21 | KLK7 act conf 19 | EDANS-DABCYL int 21
COC(=O)Cc1c(C)c2ccc(O)c(CNCc3ccc(OC)c(OC)c3)c2oc1=O	KLK7 zymogen act 63 | KLK7 act conf 77 | EDANS-DABCYL int 65 | K7 EDANS ctr inactive
O=C(NCCN1CCOCC1)c1c(O)nc2ccccn2c1=O	none
